# Measurements: PubChem BioAssay AID1662 (Broad Institute, 2009)
# In all, about 300,000 compounds went through this assay and about 4,000 (1.3%) were called active. Many of the other results were omitted from the sample, so actives are more common in it than they were. Values without a mark were called inactive.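 The calls were made as follows: active = mean replicate score, as percent of positive control median, at least 50; inconclusive = mean below 50 but one replicate at or above 50; inactive = mean and every replicate below 50.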
# Assay: kanamycin survival loss of SKKanGAS strain – BacTiter-Glo luminescence, streptokinase expression inhibitor project, primary screen (AID 1662);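 also: strain carries kanamycin resistance gene driven by streptokinase promoter and grows in 40 µg/ml kanamycin; loss of luminescence reflects streptokinase promoter inhibition or plain growth inhibition; 0% = median of DMSO wells and 100% = positive control at its reference dose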
# Conditions: S. pyogenes SKKanGAS, kanamycin growth, 6 h, at 7.5 µM, active compounds read high
row,Compound,inhibition
1,COc1ccc(NC(=O)CS(=O)(=O)c2ccccc2)cc1,-4.25%
2,O=C(NC(Cc1c[nH]c2ccccc12)C(=O)N/N=C/c1ccc(Br)cc1)c1cccs1 (configuration not stated),66.8% (active)
3,CC(C)NC(=S)NN=C1CCCCCCCCCCC1,63.8% (active)
4,Cc1ccc(-n2[nH]c(C)c(/C=N/NC(=O)c3cccc([N+](=O)[O-])c3)c2=O)cc1C,91.5% (active)
5,CC(=O)NC(=S)Nc1ccc(NC(=S)NC(=O)c2ccc([N+](=O)[O-])cc2)cc1,60.3% (active)
6,O=C(CSc1nc2ccccc2c(=O)[nH]1)Nc1nc(-c2ccc(Br)cc2)cs1,4.78%
7,CN1CCN(c2ccc(S(=O)(=O)Nc3ccccc3)cc2[N+](=O)[O-])CC1,-10.6%
8,Cc1cc(C(=O)OCC(=O)NCc2ccco2)c(C)n1-c1ccccc1,2.24%
9,CC(CC(=O)Nc1cc(C(F)(F)F)ccc1Cl)c1ccccc1 (configuration not stated),24.4%
10,CN1CCN(C(=O)CCc2nc(-c3ccc(Cl)cc3)no2)CC1,-5.8%
11,O=C(Nc1ccc(C(=O)N2CCCCC2)cc1)c1cccc([N+](=O)[O-])c1,6.65%
12,Cc1ccc(Nc2nc(-c3ccc(O)cc3O)cs2)nc1,20.8%
13,COc1ccc(C(CNC(=O)c2cccc(S(=O)(=O)Nc3ccccc3Cl)c2)N2CCOCC2)cc1 (configuration not stated),67.6% (active)
14,O=C(/C=C/c1cccc([N+](=O)[O-])c1)N1CCN(Cc2ccccc2)CC1,2.48%
15,COC(=O)C1[C@H]2SC(C)(C)C(C(=O)OC)N2C(=O)N1Cc1nc2ccccc2s1 (some centres not stated),6.63%
16,CC(=O)Nc1nc(N(C)C)nc(N(C)C)n1,2.59%
17,CCOC(=O)c1ccc(-c2ccc(C(=O)Nc3cccnc3)o2)cc1,3.97%
18,Nc1nc(NC(=O)/C=C/c2ccccc2)nn1-c1ccccc1,-11.5%
19,CCCc1cc(=O)n2[nH]c(C)c(-c3ccc(Cl)cc3)c2n1,53.5% (active)

row,Compound,inhibition
1,O=C(N/N=C/c1ccccc1O)C1CCCC1,73.1% (active)
2,COc1ccc(S(=O)(=O)NCC(=O)NC2CC2)cc1OC,-2.16%
3,O=C(NCC(c1ccco1)N1CCc2ccccc2C1)c1ccccc1Cl (configuration not stated),17.4%
4,COc1cc2ccccc2cc1C(=O)Nc1nc(C)c(C(C)=O)s1,-5.23%
5,N/C(=N/O)c1cccn1Cc1ccccc1[N+](=O)[O-],0.341%
6,NC(=O)c1nnsc1-c1ccc(-c2snnc2C(N)=O)cc1,2.07%
7,Nc1c(Cl)cc(-c2csc(N3CCCC3c3nc4cc(Cl)c(Cl)cc4n3CCOCCO)n2)cc1Cl (configuration not stated),62.1% (active)
8,C=CCSc1nc2c(c(=O)[nH]c(=O)n2C)n1Cc1ccccc1,-11.2%
9,O=C(NCCS(=O)(=O)N1CCN(c2ccccc2)CC1)c1ccco1,-0.162%
10,CCOC(=O)c1ccc(Nc2cc3ccccc3c(=O)[nH]2)cc1,3.57%
11,O=[N+]([O-])c1cc(S(=O)(=O)Nc2cccc(Cl)c2)ccc1N=Nc1c(O)[nH]c2ccccc12,59.8% (active)
12,Cc1ccnc2nc(C(=O)Nc3nnc(-c4ccccc4)o3)nn12,1.08%
13,CCC(=O)N1CCN(c2ccccc2NC(=O)COc2cccc(C)c2C)CC1,5.73%
14,CN1C(=O)/C(=C\c2ccc(-c3ccccc3)o2)SC1=S,7.05%
15,CC1CCCN(S(=O)(=O)c2ccc(C(=O)Nc3nnc(-c4ccncc4)o3)cc2)C1 (configuration not stated),20.4%
16,CCOc1cc(N2CCOCC2)c(OCC)cc1NC(=O)C1=NN(c2cccc(C)c2)C(=O)CC1,54% (active)
17,COc1ccc(/C=C/C(=O)c2ccc(NS(=O)(=O)c3ccc(C)cc3)cc2)cc1O,31.2%
18,CN(C)S(=O)(=O)c1cccc(-c2nn(-c3ccccc3)cc2/C=C2\SC(=S)N(CC(=O)O)C2=O)c1,25.2%
19,O=C(CCNC(=O)c1ccc(Br)cc1)NCCCc1ccccc1,-14.7%

row,Compound,inhibition
1,c1ccc(-c2cc(N3CCCCC3)c3ccccc3n2)cc1,13.6%
2,Cc1cccc(NC(=O)Nc2nnc(-c3ccccc3)o2)c1,15%
3,O=C(CCCCCn1c(=S)[nH]c2cc3c(cc2c1=O)OCO3)N1CCN(c2ccc(F)cc2)CC1,4.31%
4,O=C1c2ccccc2C2=Nc3ccccc3SC(c3ccccc3F)C12 (configuration not stated),52.9% (active)
5,CC1Cc2ccccc2N1S(=O)(=O)c1ccc(Cl)nc1 (configuration not stated),-1.93%
6,O=C(NC(=S)Nc1ccc(NC(=O)c2cccs2)cc1)c1ccc([N+](=O)[O-])cc1,6.3%
7,COc1cccc(NS(=O)(=O)c2ccc(-c3coc(C)n3)cc2)c1,2.27%
8,CS(=O)(=O)c1ccc(-c2nnn(CC(=O)Nc3ccc4c(c3)OCCO4)n2)cc1,-16.5%
9,Cc1cc(N=Nc2ccc3ccccc3c2)ccc1O,81.9% (active)
10,CCOC(=O)c1cc(-c2ccc(F)cc2)n(CC(=O)NCc2ccccn2)c1C,-1.39%
11,Cc1ccc(CN2CCC(N3CCC(C(=O)NCC4CCCO4)CC3)CC2)o1 (configuration not stated),4.3%
12,CC(c1cccnc1)N(CCN(C)C)C(=O)Nc1ccc(Cl)c(Cl)c1 (configuration not stated),-0.312%
13,O=C(CCN1C(=O)[C@@H]2Cc3ccccc3CN2C1=O)NCc1ccccc1,-1.78%
14,CN(CC(=O)Nc1c(Cl)cccc1Cl)C(=O)CNC(=O)C1CCCCC1,-1.53%
15,CN(c1ccccc1)S(=O)(=O)c1cc(C(=O)OCC(=O)N2CCN(C(=O)c3ccco3)CC2)ccc1Cl,-0.977%
16,CC(C)C(=O)Nc1cccc(NC(=S)NC(=O)C(c2ccccc2)c2ccccc2)c1,22.1%
17,CC(=O)N/C(=N/c1nc(C)cc(C)n1)Nc1ccc(F)cc1F,-6.21%
18,NC(=O)C1CC(=O)N(c2ccc(OCC(=O)NCc3ccccc3)cc2)C1 (configuration not stated),1.49%
19,CN(C)/N=C/c1cc(Cl)cc([N+](=O)[O-])c1O,0.131%
